What all share (experiment): NCI-60 one-dose screen, 48 h (100 = growth as untreated, 0 = no growth, -100 = all killed)
Conditions in all cases: 10 µM unless noted

Assay [1] has as its system DU-145 prostate.
Assay [2] concerns K-562 leukemia.
In assay [3] the test system is MALME-3M melanoma.
In assay [4] the test system is MDA-MB-231 breast.
Assay [5] concerns SF-268 CNS.
The subject of assay [6] is SF-295 CNS.
In assay [7] the test system is SF-539 CNS.
Assay [8] has as its system UACC-257 melanoma.
In assay [9] the test system is M14 melanoma.
Assay [10] concerns RXF 393 renal.

The panel holds about 83,000 compounds, 20% with a hit somewhere; the sample as a whole holds those more often.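 Cell lines were cultured in 96-well plates, exposed to a single compound concentration, and assessed for percent growth 48 hours later.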 Values without a mark were called inactive. Activity calls are given as the source filed them. The calls were made as follows: active = growth percent below 10; inactive = the rest.

For 15 compounds, growth results are on record in PubChem BioAssay (NCI).

Consider `CC(=O)OCC(=O)C1CCC=CC1OC(C)=O` (configuration not stated), for which the growth in assay [1] was 103%; in [2], 98.9%; in [3], 74.2%; in assay [4] it was 109%; in assay [5], 106%; in assay [6], 94.8%. Besides, the growth was 103% in assay [7], 92.6% in [8] and 96.9% in [9].

`O=C1Nc2ccccc2C12CC(c1ccccc1)=NN2` (configuration not stated): the growth was 88.1% in assay [1]; 18.5% in assay [2]; 40.1% in [3]; 55.4% in [4]; 90.6% in assay [10]; 67.1% in assay [5]. Also, the growth is 47% in assay [7] and 38.1% in [9].

As for `CC1(C)OCC2OC3(C(=O)O)OC(C)(C)OC3C2O1` (configuration not stated), the growth in [1] was 104%; in assay [2], 95.9%; in assay [3], 104%; in [4], 107%; in [5], 101%; in assay [6], 97%. The growth in assay [7] is 108%; in assay [8] it was 90%; in assay [9], 111%.

On to `Oc1ccccc1/C=N/Nc1ccc2ccccc2n1`, for which the growth in assay [1] was 55.6%; in [2], 17.8%; in assay [3], 35.2%; in [4], 57.3%; in assay [5], 52%; in assay [6], 33.5%. Also, the growth in assay [7] was 42.1%; in [8], 62.8%; in [9], 52.3%.

For the compound `Cc1noc(C)c1-c1cc(O)cc(C(O)c2ccccc2)c1` (configuration not stated), the growth was 87.5% in [1]; 42.1% in assay [2]; 60% in [3]; 62.4% in assay [4]; 71.5% in [5]; 42.5% in assay [6]. Moreover, the results for the growth in [7], in [8] and in assay [9] were 62.5%, 40.4% and 56%, respectively.

For `COc1ccc(/C=N\NC(=O)c2ccncc2)cc1O`, the growth was 99.4% in [1]; 96.4% in [2]; 78.9% in [3]; 94.8% in [4]; 99% in assay [5]; 92.5% in assay [6]. The growth in assay [7] was 107%; in assay [8] it was 89.1%; in [9] it was 101%.

As for `CCCCCCCCCCCCCCCC[N+]1(CC)CCCC1`, the growth in [1] is -92.2% (active); in [2] it was -34.9% (active); in assay [3], -49.9% (active); in [4] it was -61.6% (active); in [5] it was -57% (active); in [6] it was -70.1% (active). Further, the growth is -28.4% (active) in assay [7], -46% (active) in assay [8] and -45% (active) in [9].

As to `C(=N\Nc1nnn(Cc2ccccc2)n1)/c1ccccc1`, the growth in assay [1] is 40%; in assay [2], 29.3%; in assay [3], 24.7%; in assay [4] it was 98.2%; in assay [5] it was 46.2%; in assay [6] it was 31.2%. For the same compound, the growth was 41% in assay [7], 43.9% in assay [8] and 42% in [9].

For the compound `COc1ccc(-c2nc(Nc3cc(C)[nH]n3)c3ccccc3n2)cc1`, the growth in assay [1] is 61%; in assay [2] it was 24.2%; in assay [3], 79.9%; in assay [4], 65.3%; in [5], 37.3%; in assay [6] it was 48.8%. The growth in [7] was 15%; in [8], 52%; in assay [9], 60.4%.

Regarding `CN1CCCCC1CCN1c2ccccc2Sc2ccc(Br)cc21` (configuration not stated), the growth was 77.9% in assay [1]; 2.32% (active) in assay [2]; 78.4% in assay [3]; 67.6% in assay [4]; 66.3% in assay [5]; 59.6% in [6]. The growth in [7] was 95.9%; in assay [8], 70.7%; in assay [9], 49.1%.

Consider `COc1cc(OC)c(/C=C/c2cc[n+](C)c3ccccc23)c(OC)c1`, for which the growth in assay [1] is 18.5%; in assay [2], 7.21% (active); in [3], 5.28% (active); in assay [4] it was 22.5%; in assay [5], 15.7%; in assay [6] it was -48.8% (active). For the same compound, the growth in [7] is 12%; in assay [8], -24.7% (active); in assay [9] it was 36.2%.

In the case of `Nc1ccc(N2CCOCC2)cc1`, the growth is 118% in assay [1]; 102% in assay [2]; 86.5% in assay [3]; 96.1% in assay [4]; 108% in assay [10]; 107% in [5]. Further, the results for the growth in [8] and in assay [9] were 107% and 94.1%, respectively.

As for `Cl/C(=N\Nc1ccccc1)c1ccccc1`, the growth in [1] was 101%; in assay [2], 89.5%; in assay [3], 86.4%; in assay [4] it was 89.7%; in assay [5] it was 92.8%; in [6], 87.7%. Further, the growth was 103% in assay [7], 75.2% in assay [8] and 106% in assay [9].

With `O=C(/C=C/c1ccc(B(O)O)cc1)/C=C/c1ccc(B(O)O)cc1`, the growth was 64.4% in assay [1]; 12.9% in assay [2]; 38.6% in [4]; 10.2% in assay [10]; 59.2% in [5]; 89.8% in assay [6]. In addition, the growth in [7] was 21.6%; in assay [8] it was 51.9%; in assay [9], 20.5%.

For the compound `O=[N+]([O-])c1cccc(C2CC(c3ccccc3)=Nc3ccccc3S2)c1` (configuration not stated), the growth was 89.6% in assay [1]; 12.2% in assay [2]; 89.3% in assay [3]; 97.3% in assay [4]; 91.4% in assay [5]; 108% in assay [7]. The growth in [8] is 99.6%; in assay [9] it was 102%.
